Calls of active or inactive are those of the source. No stated cut-off is given here; in the data, active means inhibition above about 30%; inactive means the rest.
Experiment: growth suppression of yeast trafficking mutant, preliminary HTS, modulators of trafficking downstream of Golgi apparatus project, 1536-format plate, OD 615 nm (AID 637)
Details: yeast transport mutant growth, absorbance 615 nm, 18 h; hits give high values

Row | Structure (SMILES) | inhibition
1 | O=C(c1ccc2nc(N3CCCCC3)sc2c1)N1CCN(c2ccccn2)CC1 | 1% (inactive)
2 | CC(C)CCNC(=O)Cn1c(NCCC(C)C)nc2c1c(=O)n(C)c(=O)n2C | -2.5% (inactive)
3 | CC(=O)NC(C)c1nc2ccccc2n1C(C)C (centres undefined) | -2% (inactive)
4 | NC(=O)CSc1cn(CCNC(=O)c2cccs2)c2ccccc12 | -2.83% (inactive)
5 | Cc1cccc(C2CC(c3ccc(Cl)cc3)Nc3nc(N)nn32)c1 (centres undefined) | -5.25% (inactive)
6 | CCOC(=O)CN1CC23C=CC(O2)C(C(=O)Nc2ccc(C(C)=O)cc2)C3C1=O (centres undefined) | 2.67% (inactive)
7 | CCCSc1nnc(N2C(=O)CC(c3ccsc3)C3=C2CCCC3=O)s1 (centres undefined) | -4.5% (inactive)
8 | O=C(CN1CCN(Cc2ccc(F)cc2Cl)C1=O)NCCCN1CCOCC1 | -5.08% (inactive)
9 | CN(C)CCCN1C(=O)CSC1c1ccccc1 (centres undefined) | -1.83% (inactive)
10 | COC(=O)Cn1c(=O)c2c(nc3n2CC(C)CN3c2ccc(C)c(C)c2)n(C)c1=O (centres undefined) | -3.5% (inactive)
11 | CCCSC1=C(C#N)C(c2cc(OC)ccc2OC)CC(=O)N1 (centres undefined) | -0.33% (inactive)
12 | O=C(Nc1ccc(CN2CCOCC2)cc1)c1cc2ccccn2n1 | 2.5% (inactive)
13 | CCN(CC)CCn1c(=N)n(CCO)c2ccccc21 | 2.33% (inactive)
14 | CCN(CCCNS(=O)(=O)c1ccc2c(c1)oc(=O)n2C)c1cccc(C)c1 | 1.33% (inactive)
15 | COc1ccc(OC)c(C2=NOC(C(=O)Nc3c(C)n(C)n(-c4ccccc4)c3=O)C2)c1 (centres undefined) | -7.54% (inactive)
16 | O=C(Cn1cc2c(n1)CCCCC2)N1CCc2ccccc2C1 | -3% (inactive)
17 | Cn1c(=O)c2c(nc(SCCCC#N)n2Cc2c(F)cccc2Cl)n(C)c1=O | 1.17% (inactive)
18 | CCN1CCN(Cc2ccc(NC(=O)Nc3ccccc3)cc2)CC1 | 0.33% (inactive)
19 | CCOC(=O)N1CCN(Cc2nc3c(c(=O)n(C)c(=O)n3C)n2Cc2ccccc2)CC1 | 2.62% (inactive)
20 | COCCCNC(=O)Cn1cc2c(n1)CCC(C)C2 (centres undefined) | 0.17% (inactive)

Row | Structure (SMILES) | inhibition
21 | C=CCc1ccccc1OCCCCN1CCCC1 | -1.31% (inactive)
22 | COc1ccc(OCC(=O)N2CC3(C)CC2CC(C)(C)C3)cc1 (centres undefined) | -2.9% (inactive)
23 | O=C1c2ccccc2C(Nc2ccc(-c3nc4ccccc4[nH]3)cc2)N1Cc1ccco1 (centres undefined) | 0.5% (inactive)
24 | CCCNc1nc(N2CCOCC2)nc(N2CCOCC2)n1 | -7.38% (inactive)
25 | COCCn1c(SCC(=O)Nc2ccc3c(c2)OCCO3)nc2c(c1=O)SC(C)C2 (centres undefined) | -2% (inactive)
26 | COc1ccc(NC(=O)C2CCCN2S(=O)(=O)c2cccc3cccnc23)c(OC)c1 (centres undefined) | 84.7% (active)
27 | CCOC(=O)Cn1ncc(-c2ccccc2)c1N | -1.43% (inactive)
28 | O=C(O)C1CC(=O)N(CCOc2ccccc2)C1 (centres undefined) | -2.62% (inactive)
29 | Cc1ccc(-n2c3c(cc(C(=O)NCCCN4CCOCC4)c2=O)C(=O)CC(C)(C)C3)cc1 | -3.67% (inactive)
30 | CCOC(=O)C1CCN(Cc2ccc(OC)c(C)c2OC)CC1 | -7.1% (inactive)
31 | COc1ccc(C(C)N2CC34C=CC(O3)C(C(=O)OCC(C)C)C4C2=O)cc1 (centres undefined) | -2.33% (inactive)
32 | Cc1c(NC(=O)C2CCCCN2S(=O)(=O)c2ccc(Cl)cc2)c(=O)n(-c2ccccc2)n1C (centres undefined) | -1% (inactive)
33 | CC(C)(NC(=O)N1CCCC1)c1cccc(C(C)(C)NC(=O)N2CCCC2)c1 | -4% (inactive)
34 | CC(C)NC(=O)c1ccc2c(c1)nnn2C | -4.92% (inactive)
35 | Cc1ccc(C(=O)CC2(O)C(=O)N(C)c3ccc(Br)cc32)c(C)c1 (centres undefined) | -0.83% (inactive)
36 | Cc1ccc(NC(=O)CN(c2ccc3c(c2)OCO3)S(=O)(=O)c2c(C)n[nH]c2C)cc1 | 2.33% (inactive)
37 | COc1ccc(N2CCN(Cc3nc4c(c(=O)n(C)c(=O)n4C)n3Cc3ccccc3C)CC2)cc1 | -2% (inactive)
38 | CN(C(=O)c1ccco1)c1nnc(C23CC4CC(CC(C4)C2)C3)s1 | -0.83% (inactive)
39 | CCCC(=O)C1=C(N(C)c2ccccc2)CC(C)(C)C(C(=O)OC)C1=O (centres undefined) | -2.83% (inactive)

From PubChem BioAssay
